Source: PubChem BioAssay (National Center for Advancing Translational Sciences (NCATS))
VP16 counter – inhibits Gal4-VP16 luciferase reporter, ROR gamma counter-screen; Potency, µM (top dose mostly 53.6 µM), for inactives: at the top dose activity, negative = inhibition, usual class: inhibitors; AID 2546; Drosophila S2 Gal4-VP16 UAS-luciferase, luminescence, 20 h; 310,000 tested, 3.5% active;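 also: Gal4-VP16 expression switched on by copper sulfate through the metallothionein promoter; nearly all actives have a fitted effect of over 50% in size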
Tau fibril FP – tau fibrillization inhibition (FP); P10636; K18 P301L tau heparin fibrillization, Alexa594 FP, 6 h; Potency, µM (titrated, usually from 57.7 µM), without a hit: top-dose activity, negative = inhibition, usual class: inhibitors; 280,000 tested, 0.39% active; AID 1468; also: nearly all actives have a fitted effect of over 55% in size
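Read-out: fluorescence polarization of Alexa 594-labeled tau (0.24 uM), 555 nm excitation, 632 nm emission. Mixtures held 15 uM unlabeled K18 P301L, compound and 20 uM heparin, pH 7 acetate buffer, incubated 6 hr at 37 C.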
Tau ThT inhib – inhibitors of human tau fibril formation, thioflavin T binding. P10636. recombinant tau K18 P301L, heparin-induced fibrillization, ThT fluorescence. Potency, µM (top dose mostly 57.4 µM), for the others: top-dose activity, negative = inhibition, usual class: inhibitors. 270,000 tested, 2.1% active. AID 1460; also: nearly all actives have a fitted effect of over 55% in size
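Tau K18 P301L fragment (15 uM unlabeled plus 0.24 uM Alexa 594-labeled) in 100 mM sodium acetate pH 7 with compound, fibrillization induced by 20 uM heparin for 6 hr at 37 C. Thioflavin T (30 uM) added, fluorescence read after 1 hr (ex 450, em 510 nm).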
RORgamma inh – ROR gamma (mouse) transcription inhibition; P51450; Drosophila S2 Gal4-RORgamma UAS-luciferase reporter, 20 h; Potency, µM (doses to about 53.6 µM), without a hit: at the top dose activity change, negative = inhibition, actives largely listed as inhibitors; 310,000 tested, 5.4% active; AID 2551; also: nearly all actives have a fitted effect of over 60% in size
Target sequence (P51450 whole entry, looked up, the tested form may be a part): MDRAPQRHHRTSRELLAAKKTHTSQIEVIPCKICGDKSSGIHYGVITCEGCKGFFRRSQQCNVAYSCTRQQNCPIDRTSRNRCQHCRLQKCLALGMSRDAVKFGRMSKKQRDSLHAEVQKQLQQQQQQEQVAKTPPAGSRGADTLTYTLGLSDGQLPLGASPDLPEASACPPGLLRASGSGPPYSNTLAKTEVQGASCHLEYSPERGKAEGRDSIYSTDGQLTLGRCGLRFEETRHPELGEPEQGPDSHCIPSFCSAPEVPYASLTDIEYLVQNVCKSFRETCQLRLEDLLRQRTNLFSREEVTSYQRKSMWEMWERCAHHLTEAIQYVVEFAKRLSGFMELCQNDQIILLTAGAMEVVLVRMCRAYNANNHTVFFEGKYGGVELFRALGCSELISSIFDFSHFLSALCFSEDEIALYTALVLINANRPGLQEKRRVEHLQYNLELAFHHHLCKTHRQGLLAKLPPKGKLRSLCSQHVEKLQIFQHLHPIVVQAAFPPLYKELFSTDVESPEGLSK
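Read-out: Photinus luciferase luminescence; inhibitors lower reporter signal. Insect Schneider cells with Gal4-ROR gamma fusion under metallothionein promoter, UAS reporter; 700 uM final copper sulfate induction, 20 hr, ambient temperature.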
Tau fluor counter – counter-screen for tau fibril formation inhibitors. Potency, µM (doses to about 57.7 µM), without a hit: top-dose activity change, negative = decrease. tau K18 P301L Alexa594 fluorescence, heparin fibrillization. 280,000 tested, 0.93% active; also: nearly all actives have a fitted effect of over 55% in size
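Human tau K18 P301L (15 uM unlabeled, 0.24 uM Alexa 594-labeled) in 100 mM sodium acetate pH 7 with 20 uM heparin, 6 hr at 37 C. ThT 30 uM added, 1 hr ambient; Alexa 594 FP and total fluorescence read at 555/632 nm.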
Starred values were filed as active, the others as inactive; ? = inconclusive; . = no result shown; [ ] = dose if it differs, or a comment. Hits are enriched below; roughly 7.3% of the tested compounds scored in any of these assays. Calls follow the shape of the dose curve; as a rule, active = well fitted curve in the direction sought with a large enough effect; inconclusive = small, poorly fitted or top-dose-only effect, or another doubt; inactive = no such curve, though single readings can be large; an effect the other way counts as inactive or inconclusive. % is scaled to controls: 0 for no effect and ±100 for the full control effect; potency is read from the fitted curve at half-maximal effect.

SMILES | VP16 counter | Tau fibril FP | Tau ThT inhib | RORgamma inh | Tau fluor counter
COC(=O)C1OC(=O)C2OC23[C@]2(C)C(OC(C)=O)CC4C(C)(C)C(=O)CC[C@]4(C)C2CC[C@@]13C (some centres undefined) | -11% | ? | ? | 3% | ?
COc1ccc(CCNC(=O)c2cc(S(=O)(=O)N3CCOCC3)cn2C)cc1OC | -4% | . | . | -6% | .
COc1ccc(-c2nsc3c(N4CCCCC4C)ncnc23)cc1 (centres undefined) | ? | 5% | ? | 0.28µM* | -13%
Cc1nn(CCC(=O)NNC(=S)Nc2cccc(Cl)c2)c(C)c1[N+](=O)[O-] | 4% | -3% | -10% | -3% | -16%
Oc1ccc(Cl)cc1/C=C/c1ccc2cccc(O)c2n1 | 4.5µM* | ? | ? | 3.2µM* | 25µM*[quencher]
Cc1ccc(/C=N/NC(=O)c2cccc([N+](=O)[O-])c2)o1 | ? | 7% | -17% | -22%[10 µM] | -8%
COC(=O)c1cc(N=Nc2c(C)[nH]c3ccccc23)cc(C(=O)OC)c1 | -5% | 2% | ? | 5% | ?
COc1ccc(-c2onc(C)c2C)cc1S(=O)(=O)Nc1cccc(C#N)c1 | . | -14% | 1% | . | -30%
C#CCCCO/N=C1/C[C@@H](O)[C@@H](O)[C@@H]2[C@@H]3C(=O)N(C[C@@H]4CCCO4)C(=O)[C@H]3CC[C@@H]12 | -3%[10 µM] | ? | -7%[11.5 µM] | 9%[10 µM] | ?
Cc1cc(Cl)ccc1NC(=S)NCCC(c1ccccc1)c1ccccc1 | 6.3µM* | ? | 11% | 7.1µM* | ?
Cc1cc(Nc2ccccc2F)n2nc(Cc3ccc(Cl)cc3)nc2n1 | . | -1% | 16% | . | 16%
Cc1ccc(/C=C/C(=O)N2CC(=O)Nc3ccccc32)o1 | 16µM* | -14% | -18% | ? | -9%
O=C(CCN1CCCCC1)Nc1ccc2c(c1)C(=O)c1ccc(NC(=O)CCN3CCCCC3)cc1C2=O | -13% | 7% | ? | -25% | ?
COc1ccc2c(/C=N/Nc3ccc(C(=O)O)cc3)c[nH]c2c1 | 5µM* | . | . | ? | .
CC(C)(C)c1ccc(C(=O)Nc2cccc3c(=O)[nH][nH]c(=O)c23)cc1 | 3.5µM* | -9% | 6% | ? | -12%
Cc1ccc(CNC(=O)C2CCC(=O)N(CCCN3CCOCC3)C2)cc1 (centres undefined) | -6% | . | . | -16% | .
Fc1ccccc1CNC(=S)Nc1cccc(C(F)(F)F)c1 | 7.1µM* | ? | 2% | 7.1µM* | -29%
Cc1ccc2nc(CSc3nnc(NC(=O)C(C)C)s3)cc(=O)n2c1 | . | -2% | -3% | . | 1%
Cc1ccc(CS(=O)(=O)Cc2ccc(C(=O)NCCc3ccc(Cl)cc3)o2)cc1 | . | -11% | -3% | . | -6%
Cc1cnc(CN(C)C(=O)c2ccc3oc(Cc4ccc(Cl)cc4)nc3c2)[nH]1 | -2% | . | . | 42% | .
NNC(=S)Nc1cccc(Cl)c1 | ? | 1% | -14% | 7.9µM* | -18%
O=C(N/N=C/c1ccccn1)c1cc(-c2ccncc2)nc2ccccc12 | ? | -2% | -16% | 8.9µM* | -12%
COc1cc(OC)cc(C(=O)N2CCN(C(=O)c3ccc(-c4ccccc4)cc3)CC2)c1 | 7.1µM* | -11% | -6% | 1.1µM* | -13%
COc1ccc(-n2nc(C(=O)c3cccs3)cc(-c3nc4ccccc4[nH]3)c2=N)cc1 | 3.5µM* | -3% | 4µM* | 3.2µM* | ?
CC1(C)CCC[C@@](C)([C@H]2CC[C@]3(C)[C@@H]2[C@H](O)C[C@@H]2[C@@]4(C)CC[C@H](O)C(C)(C)[C@@H]4CC[C@]23C)O1 | 5% | . | . | 20% | .
CC(c1ccccc1)c1nnc(NC(=O)c2ccc3c(c2)OCO3)s1 (centres undefined) | 1% | 10% | . | ? | -10%
COc1ccc(C=C2C=C(C(C)(C)C)C(=O)C(C(C)(C)C)=C2)cc1OC | 4.5µM* | . | . | 7.1µM* | .
Fc1ccc(-c2cnn3c(-c4cccs4)ccnc23)cc1 | ? | -15% | 1.4µM* | ? | -14%
O=C1C(=O)N(CCCN2CCOCC2)C(c2ccc([N+](=O)[O-])cc2)/C1=C(/O)c1ccc2c(c1)OCO2 (centres undefined) | 0% | . | . | -1% | .
CCOC(=O)c1c(C)oc2c1c(C=NCC1CCCO1)c(O)c1ccccc12 (centres undefined) | 1% | -2% | ? | 2% | -27%
